# Data taken from PubChem BioAssay (NCATS).
# Results filed as inconclusive are left out. The source made the active and inactive calls. Calls come from the whole dose curve; as a rule, active = well fitted curve in the direction sought with a large enough effect; inconclusive = small, poorly fitted or top-dose-only effect, or another doubt; inactive = no such curve, though single readings can be large; an effect the other way counts as inactive or inconclusive.
# Experiments:
# [1] = Quantitative High-Throughput drug screen in 47 multiple myeloma cell lines against the NCATS MIPE library collection: Karpas417_ECACC cell viability assay (AID 1918961); settings: Karpas417 myeloma viability, CellTiter-Glo ATP luminescence, 48 h; viability (% of DMSO): at 45.8 µM (top of the series)
# Outline: (§1)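 Luminescent ATP measurement with CellTiter-Glo gives viability, scaled between DMSO-only wells (100%) and media-only wells (0%). Cells, 500 per well, faced library compounds for 48 hours at 37C.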
# [2] = Quantitative High-Throughput drug screen in 47 multiple myeloma cell lines against the NCATS MIPE library collection: KHM11_PLB cell viability assay (AID 1918962); settings: KHM11 myeloma cell viability, CellTiter-Glo ATP luminescence, 48 h; series mostly up to 45.8 µM; note: nearly all actives have a fitted effect of over 35% in size
# Outline: (§2)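 qHTS of the MIPE 4.0 collection: 500 myeloma cells/well, 48 h drug exposure at 37C in 5% CO2, then CellTiter-Glo for 5 min at room temperature before luminescence reading.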
# [3] = Quantitative High-Throughput drug screen in 47 multiple myeloma cell lines against the NCATS MIPE library collection: JIM3_ECACC cell viability assay (AID 1918963; note: nearly all actives have a fitted effect of over 35% in size); settings: JIM3 myeloma viability, CellTiter-Glo ATP, 48 h; series mostly up to 45.8 µM
# Outline: as §2
# [4] = Quantitative High-Throughput drug screen in 47 multiple myeloma cell lines against the NCATS MIPE library collection: JIM1_ECACC cell viability assay (AID 1918964); settings: JIM1 myeloma viability, CellTiter-Glo ATP luminescence, 48 h; series mostly up to 45.8 µM
# Outline: (§3)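 Myeloma cells (500 per well) were exposed to MIPE 4.0 compounds by pin transfer and incubated 48 hours at 37C, 5% CO2. Viability was read as ATP by CellTiter-Glo luminescence, normalised to DMSO (100%) and media-only (0%) wells.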
# [5] = Quantitative High-Throughput drug screen in 47 multiple myeloma cell lines against the NCATS MIPE library collection: INA6_PLB cell viability assay (AID 1918965; note: nearly all actives have a fitted effect of over 55% in size); settings: INA6 myeloma viability, CellTiter-Glo ATP luminescence, 48 h; series mostly up to 45.8 µM
# Outline: as §1
# [6] = Quantitative High-Throughput drug screen in 47 multiple myeloma cell lines against the NCATS MIPE library collection: H1112_PLB cell viability assay (AID 1918967; note: nearly all actives have a fitted effect of over 30% in size); settings: H1112 myeloma cells viability, ATP luminescence, 48 h; series mostly up to 45.8 µM
# Outline: as §3
# [7] = Quantitative High-Throughput drug screen in 47 multiple myeloma cell lines against the NCATS MIPE library collection: Karpas25_ECACC cell viability assay (AID 1918968; note: nearly all actives have a fitted effect of over 35% in size); settings: Karpas25 myeloma viability, CellTiter-Glo ATP, 48 h; series mostly up to 45.8 µM
# Outline: as §3
# [8] = Quantitative High-Throughput drug screen in 47 multiple myeloma cell lines against the NCATS MIPE library collection: KMS27_JCRB cell viability assay (AID 1918970); settings: KMS27 myeloma cells, CellTiter-Glo ATP viability, 48 h; viability (% of DMSO): at 45.8 µM (top of the series); note: nearly all actives have a fitted effect of over 30% in size
# Outline: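 Myeloma cells (500 per well) were exposed to MIPE 4.0 compounds for 48 h at 37 °C, 5% CO2; viability was read as ATP luminescence with CellTiter-Glo, normalized to DMSO-only (100%) and media-only (0%) wells.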
# [9] = Quantitative High-Throughput drug screen in 47 multiple myeloma cell lines against the NCATS MIPE library collection: MMM1_PLB cell viability assay (AID 1918976); settings: MMM1 myeloma cells viability, CellTiter-Glo, 48 h; series mostly up to 45.8 µM; note: nearly all actives have a fitted effect of over 35% in size
# Outline: (§4)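 qHTS format: cells plated (500/well), pin-dosed with MIPE 4.0 compounds, kept 48 h at 37 °C. Readout was CellTiter-Glo luminescence, median RLU.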
# [10] = Quantitative High-Throughput drug screen in 47 multiple myeloma cell lines against the NCATS MIPE library collection: NCIH929_DSMZ cell viability assay (AID 1918978); settings: NCI-H929 myeloma viability, CellTiter-Glo ATP, 48 h; series mostly up to 45.8 µM; note: nearly all actives have a fitted effect of over 35% in size
# Outline: as §4
# [11] = Quantitative High-Throughput drug screen in 47 multiple myeloma cell lines against the NCATS MIPE library collection: OCIMY1_PLB cell viability assay (AID 1918979); settings: OCI-MY1 myeloma viability, CellTiter-Glo ATP, 48 h; series mostly up to 45.8 µM; note: nearly all actives have a fitted effect of over 35% in size
# Outline: as §4
# [12] = Quantitative High-Throughput drug screen in 47 multiple myeloma cell lines against the NCATS MIPE library collection: MM1S_ATCC cell viability assay (AID 1918980); settings: MM1S myeloma viability, CellTiter-Glo ATP luminescence, 48 h; series mostly up to 45.8 µM; note: nearly all actives have a fitted effect of over 45% in size
# Outline: as §4
# [13] = Quantitative High-Throughput drug screen in 47 multiple myeloma cell lines against the NCATS MIPE library collection: MM1R_ATCC cell viability assay (AID 1918981); settings: MM1R multiple myeloma cells, CellTiter-Glo viability, 48 h; series mostly up to 45.8 µM; note: nearly all actives have a fitted effect of over 35% in size
# Outline: as §4
# [14] = Quantitative High-Throughput drug screen in 47 multiple myeloma cell lines against the NCATS MIPE library collection: KMS12BM_JCRB cell viability assay (AID 1918971); settings: KMS12BM myeloma viability, CellTiter-Glo ATP, 48 h; series mostly up to 45.8 µM; note: nearly all actives have a fitted effect of over 35% in size
# Outline: (§5)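 Steps: seed 500 cells per well; pin-transfer MIPE 4.0 library; incubate 48 h at 37C, 5% CO2, humidified; add CellTiter-Glo, 5 min room temperature; read luminescence.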
# [15] = Quantitative High-Throughput drug screen in 47 multiple myeloma cell lines against the NCATS MIPE library collection: KMS26_JCRB cell viability assay (AID 1918975); settings: KMS26 myeloma cells viability, CellTiter-Glo ATP, 48 h; series mostly up to 45.8 µM; note: nearly all actives have a fitted effect of over 45% in size
# Outline: as §5
# [16] = Quantitative High-Throughput drug screen in 47 multiple myeloma cell lines against the NCATS MIPE library collection: KMS12PE_JCRB cell viability assay (AID 1918972); settings: KMS12PE myeloma viability, CellTiter-Glo ATP, 48 h; series mostly up to 45.8 µM; note: nearly all actives have a fitted effect of over 30% in size
# Outline: as §1
# [17] = Quantitative High-Throughput drug screen in 47 multiple myeloma cell lines against the NCATS MIPE library collection: KMS20_JCRB cell viability assay (AID 1918973); settings: CellTiter-Glo ATP, 48 h; series mostly up to 45.8 µM; note: nearly all actives have a fitted effect of over 45% in size
# Outline: as §3
# [18] = Quantitative High-Throughput drug screen in 47 multiple myeloma cell lines against the NCATS MIPE library collection: KMS21BM_JCRB cell viability assay (AID 1918974); settings: ATP luminescence, 48 h; viability: at 45.8 µM (top of the series)
# Outline: as §3
# [19] = Quantitative High-Throughput drug screen in 47 multiple myeloma cell lines against the NCATS MIPE library collection: JJN3_DSMZ cell viability assay (AID 1918966; note: nearly all actives have a fitted effect of over 50% in size); settings: JJN3 myeloma cells viability, CellTiter-Glo ATP, 48 h; series mostly up to 45.8 µM
# Outline: as §3
# [20] = Quantitative High-Throughput drug screen in 47 multiple myeloma cell lines against the NCATS MIPE library collection: MOLP8_DSMZ cell viability assay (AID 1918977); settings: MOLP8 myeloma viability, CellTiter-Glo ATP luminescence, 48 h; series mostly up to 45.8 µM; note: nearly all actives have a fitted effect of over 45% in size
# Outline: as §4
# Potency is the fitted concentration of half-maximal effect.
structure (smiles),measurement,setting,value
N#Cc1cc(NC(=O)Nc2nnc(-c3ccncc3)s2)ccc1-c1cn[nH]c1,Potency,[1],inactive
same,Potency,[2],inactive
same,Potency,[3],inactive
same,Potency,[4],inactive
same,Potency,[5],inactive
same,Potency,[6],inactive
same,Potency,[7],inactive
same,Potency,[8],inactive
same,Potency,[9],3.32 µM (active)
same,Potency,[10],inactive
same,Potency,[11],inactive
same,Potency,[12],5.26 µM (active)
same,Potency,[13],inactive
c1cc(CN2CCCNCCNCCCNCC2)ccc1CN1CCCNCCNCCCNCC1,viability (% of DMSO),[1],134% (active)
same,Potency,[2],inactive
same,Potency,[3],inactive
same,Potency,[5],inactive
same,Potency,[6],inactive
same,Potency,[14],inactive
same,Potency,[15],inactive
COc1cc(C[C@@H](CO)[C@H](CO)Cc2ccc(O)c(OC)c2)ccc1O,Potency,[1],5.9 µM (active)
same,Potency,[2],1.18 µM (active)
same,Potency,[3],2.64 µM (active)
same,Potency,[5],1.18 µM (active)
same,Potency,[6],0.372 µM (active)
same,Potency,[7],0.418 µM (active)
same,Potency,[16],3.72 µM (active)
same,Potency,[17],0.526 µM (active)
same,Potency,[18],2.35 µM (active)
same,Potency,[10],0.59 µM (active)
same,Potency,[11],inactive
same,Potency,[12],0.372 µM (active)
same,Potency,[13],1.32 µM (active)
CCCNC(=O)[C@H]1O[C@H]1C(=O)N[C@H](C(=O)N1CCC[C@@H]1C(=O)OC)C(C)CC (some centres not stated),Potency,[1],2.96 µM (active)
same,Potency,[2],33.2 µM (active)
same,Potency,[3],16.6 µM (active)
same,Potency,[5],16.6 µM (active)
same,Potency,[19],2.96 µM (active)
same,Potency,[7],14.8 µM (active)
same,Potency,[8],5.9 µM (active)
same,Potency,[14],5.26 µM (active)
same,Potency,[16],6.62 µM (active)
same,Potency,[9],16.6 µM (active)
same,Potency,[20],2.64 µM (active)
same,Potency,[10],4.69 µM (active)
same,Potency,[11],5.9 µM (active)
same,Potency,[12],2.35 µM (active)
same,Potency,[13],2.35 µM (active)
COc1cccc2c1C(=O)c1c(O)c3c(c(O)c1C2=O)C[C@@](O)(C(=O)CO)C[C@@H]3O[C@H]1C[C@H](N)[C@H](OC2CCCCO2)[C@H](C)O1 (some centres not stated),Potency,[1],inactive
same,Potency,[2],2.09 µM (active)
same,Potency,[3],3.72 µM (active)
same,Potency,[5],0.469 µM (active)
same,Potency,[19],1.87 µM (active)
same,Potency,[6],1.48 µM (active)
same,Potency,[7],1.05 µM (active)
same,Potency,[8],inactive
same,Potency,[14],2.09 µM (active)
same,Potency,[16],inactive
same,Potency,[17],1.18 µM (active)
same,Potency,[15],2.96 µM (active)
same,Potency,[9],1.18 µM (active)
same,Potency,[20],1.18 µM (active)
same,Potency,[10],0.935 µM (active)
same,Potency,[11],14.8 µM (active)
same,Potency,[12],0.132 µM (active)
same,Potency,[13],0.296 µM (active)
CO[C@@H]1[C@@H](O)[C@H](O)[C@@H](n2c3c(Cl)cccc3c3c4c(c5c6cccc(Cl)c6[nH]c5c32)C(=O)NC4=O)O[C@@H]1CO,Potency,[1],1.32 µM (active)
same,Potency,[2],1.18 µM (active)
same,Potency,[3],1.48 µM (active)
same,Potency,[4],0.526 µM (active)
same,Potency,[5],0.187 µM (active)
same,Potency,[19],9.35 µM (active)
same,Potency,[6],0.418 µM (active)
same,Potency,[7],0.59 µM (active)
same,Potency,[8],0.118 µM (active)
same,Potency,[14],0.469 µM (active)
same,Potency,[15],2.64 µM (active)
same,Potency,[20],2.35 µM (active)
same,Potency,[10],0.833 µM (active)
same,Potency,[11],2.35 µM (active)
same,Potency,[12],0.372 µM (active)
same,Potency,[13],0.526 µM (active)
CN[C@H]1[C@@H](O)[C@@H]2O[C@@H]3O[C@H](C)CC(=O)[C@]3(O)O[C@@H]2[C@@H](NC)[C@H]1O,Potency,[1],0.469 µM (active)
same,Potency,[2],8.33 µM (active)
same,Potency,[3],5.26 µM (active)
same,Potency,[4],0.662 µM (active)
same,Potency,[5],2.96 µM (active)
same,Potency,[19],0.105 µM (active)
same,Potency,[6],2.64 µM (active)
same,Potency,[7],0.0743 µM (active)
same,Potency,[8],0.332 µM (active)
same,Potency,[14],9.35 µM (active)
same,Potency,[16],0.833 µM (active)
same,Potency,[18],0.418 µM (active)
same,Potency,[15],1.66 µM (active)
same,Potency,[9],1.66 µM (active)
same,Potency,[20],11.8 µM (active)
same,Potency,[11],8.33 µM (active)
same,Potency,[12],0.209 µM (active)
same,Potency,[13],1.18 µM (active)
Cn1cc(C2=C(c3c4n(c5ccccc35)CCC(CN)C4)C(=O)NC2=O)c2ccccc21 (configuration not stated),Potency,[1],9.35 µM (active)
same,Potency,[2],7.43 µM (active)
same,Potency,[3],10.5 µM (active)
same,Potency,[4],8.33 µM (active)
same,Potency,[5],3.72 µM (active)
same,Potency,[19],9.35 µM (active)
same,Potency,[6],7.43 µM (active)
same,Potency,[7],7.43 µM (active)
same,Potency,[8],8.33 µM (active)
same,Potency,[14],14.8 µM (active)
same,Potency,[16],8.33 µM (active)
same,Potency,[17],6.62 µM (active)
same,Potency,[18],7.43 µM (active)
same,Potency,[15],18.7 µM (active)
same,Potency,[20],13.2 µM (active)
same,Potency,[11],20.9 µM (active)
same,Potency,[12],6.62 µM (active)
same,Potency,[13],11.8 µM (active)
CCCCCCCCc1ccc(CCC(N)(CO)CO)cc1,Potency,[1],6.62 µM (active)
same,Potency,[2],8.33 µM (active)
same,Potency,[3],13.2 µM (active)
same,Potency,[4],5.9 µM (active)
same,Potency,[5],8.33 µM (active)
same,Potency,[19],18.7 µM (active)
same,Potency,[6],18.7 µM (active)
same,Potency,[7],5.9 µM (active)
same,Potency,[8],6.62 µM (active)
same,Potency,[14],14.8 µM (active)
same,Potency,[16],7.43 µM (active)
same,Potency,[17],3.72 µM (active)
same,Potency,[15],16.6 µM (active)
same,Potency,[9],13.2 µM (active)
same,Potency,[20],14.8 µM (active)
same,Potency,[10],7.43 µM (active)
same,Potency,[11],23.5 µM (active)
same,Potency,[12],7.43 µM (active)
same,Potency,[13],9.35 µM (active)
